# From PubChem BioAssay (EPA / NIEHS)
# Values joined by “and” are separate entries in the source; they are usually repeats but may differ in a detail not shown here. Equal entries are not always repeated. Results filed as inconclusive are left out. Active and inactive are the calls of the source. How the source made its calls, unless noted: active means hit-call score of the fitted dose curve at least 0.9, where 1 is the maximum; inconclusive means response in the unintended direction; inactive means score below 0.9.
# How the values were obtained:
# [1] = biological target: Cytochrome P450 3A4 (Homo sapiens) (UniProt P08684); assay: NVS_ADME_hCYP3A4: NovaScreen (NVS) CYP450-related Enzyme Activity (ADME) Assay for human CYP3A4 (AID 2283110)
# Summary of the method: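 Compounds were first screened in duplicate at 10 uM against recombinant CYP3A4 produced in insect cells, then actives were run in concentration series. Enzyme activity was measured by fluorescence after 0.33 hour, with acetonitrile as baseline.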
# [2] = biological target: human AKT serine/threonine Kinase 1 (AKT1), AKT1 (gene 207) (UniProt P31749); assay: NVS_ENZ_hAKT1: NovaScreen (NVS) Enzymatic Assay for human AKT serine/threonine Kinase 1 (AKT1) (AID 2283138)
# Summary of the method: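 Signal loss relative to DMSO, measured by fluorescence after electrophoretic separation of substrate and product, indicates inhibition of recombinant enzyme. Readings at 1 h; screening at 25 uM, follow-up curves up to 50 uM.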
# [3] = biological target: human Beta-secretase (BACE), BACE1 (gene 23621) (UniProt P56817); assay: NVS_ENZ_hBACE: NovaScreen (NVS) Enzymatic Assay for human Beta-secretase (BACE) (AID 2283140);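 further: hits are inhibitors that reduce fluorescent substrate signal versus DMSO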
# Summary of the method: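 Recombinant BACE1 (SF9 extract) incubated with compound and fluorescent substrate, 1 h. Plates carried positive and DMSO negative controls. Initial single dose 25 uM, duplicate; confirmation by concentration series.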
# [4] = biological target: human Caspase 8 (CASP8), CASP8 (gene 841) (UniProt Q14790); assay: NVS_ENZ_hCASP8: NovaScreen (NVS) Enzymatic Assay for human Caspase 8 (CASP8) (AID 2283146)
# Summary of the method: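 E. coli-expressed enzyme was used in a cell-free fluorogenic substrate assay read 1 h after dosing. Loss of signal was scored relative to DMSO, and the primary screen was run in duplicate at 25 uM.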
# [5] = biological target: human Casein Kinase 1-delta (CK1D), CSNK1D (gene 1453) (UniProt P48730); assay: NVS_ENZ_hCK1D: NovaScreen (NVS) Enzymatic Assay for human Casein Kinase 1-delta (CK1D) (AID 2283148)
# Summary of the method: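 Recombinant human CK1-delta, cell-free; fluorescent substrate with electrophoretic mobility-shift separation of product, read 1 h after dosing. Single 25 uM duplicate screen, then concentration-response up to 50 uM; loss of signal vs DMSO.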
# [6] = biological target: human Caspase 5 (CASP5), CASP5 (gene 838) (UniProt P51878); assay: NVS_ENZ_hCASP5: NovaScreen (NVS) Enzymatic Assay for human Caspase 5 (CASP5) (AID 2283137)
# Summary of the method: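 Cell-free protease assay with bacterially expressed CASP5 and a fluorescent substrate, measured at 2 h. Values fitted relative to DMSO as baseline, from concentration-response series topping at 50 uM.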
# [7] = biological target: Cytochrome P450 2C19 (Homo sapiens) (UniProt P33261); assay: NVS_ADME_hCYP2C19: NovaScreen (NVS) CYP450-related Enzyme Activity (ADME) Assay for human CYP2C19 (AID 2283113);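 further: potency for inhibition seen as loss of fluorescent signal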
# Summary of the method: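 Cell-free assay of recombinant human CYP2C19 expressed in insect cells, with a fluorogenic substrate; fluorescence intensity read 1 hour after dosing. Loss of signal relative to acetonitrile negative control indicates inhibition. Primary screen at 10 uM in duplicate, then concentration series.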
# [8] = biological target: rat CYP2A1, Cyp2a1 (gene 24894) (UniProt P11711); assay: NVS_ADME_rCYP2A1: NovaScreen (NVS) CYP450-related Enzyme Activity (ADME) Assay for rat CYP2A1 (AID 2283114; active means hit-call score of the fitted dose curve at least 0.9, where 1 is the maximum; inactive means score below 0.9)
# Summary of the method: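 Recombinant rat CYP2A1, cell-free, fluorogenic substrate turnover read by fluorescence intensity 0.75 h after dosing. Primary screen at 10 uM in duplicate; actives rerun as concentration-response up to 20 uM; loss of signal versus acetonitrile control.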
# [9] = biological target: rat CYP2A2, Cyp2a2 (gene 24895) (UniProt P15149); assay: NVS_ADME_rCYP2A2: NovaScreen (NVS) CYP450-related Enzyme Activity (ADME) Assay for rat CYP2A2 (AID 2283116)
# Summary of the method: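 Cell-free recombinant rat CYP2A2 activity with fluorogenic substrate, fluorescence read 0.2 h after dosing. Chemicals screened at 10 uM in duplicate, hits then run in concentration-response up to 20 uM; signal loss versus acetonitrile baseline.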
# [10] = biological target: rat CYP2C13, Cyp2c13 (gene 171521) (UniProt P20814); assay: NVS_ADME_rCYP2C13: NovaScreen (NVS) CYP450-related Enzyme Activity (ADME) Assay for rat CYP2C13 (AID 2283121)
# Summary of the method: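 Recombinant rat CYP2C13 with fluorogenic substrate, 0.75 h cell-free incubation; primary screen in duplicate at 10 uM, actives followed in concentration series. Fluorescence loss relative to acetonitrile control indicates inhibition.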
# rat CYP3A1, gene 25642 = assay: NVS_ADME_rCYP3A1: NovaScreen (NVS) CYP450-related Enzyme Activity (ADME) Assay for rat CYP3A1 (AID 2283126)
# Summary of the method: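 Cell-free recombinant CYP assay with fluorescent substrate, read 0.5 h after dosing. Screened at 10 uM in duplicate, hits at up to 20 uM in concentration-response; loss of signal versus acetonitrile baseline.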
# [11] = biological target: rat CYP3A2, Cyp3a2 (gene 266682) (UniProt P05183); assay: NVS_ADME_rCYP3A2: NovaScreen (NVS) CYP450-related Enzyme Activity (ADME) Assay for rat CYP3A2 (AID 2283128)
# Summary of the method: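 Cell-free rat CYP3A2 enzyme assay with fluorescent substrate, read 0.5 h after dosing. Primary duplicate screen at 10 uM; actives run in concentration-response up to 20 uM, relative to acetonitrile baseline.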
# [12] = biological target: human AKT serine/threonine Kinase 2 (AKT2), AKT2 (gene 208) (UniProt P31751); assay: NVS_ENZ_hAKT2: NovaScreen (NVS) Enzymatic Assay for human AKT serine/threonine Kinase 2 (AKT2) (AID 2283141)
# Summary of the method: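 Cell-free fluorescence/electrophoretic mobility shift readout of recombinant human AKT2 activity, 1 h after chemical dosing. Duplicate primary screen at 25 uM, then singleton concentration-response up to 50 uM; loss of signal versus DMSO baseline.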
# rat CYP2C13, Cyp2c13 (gene 171521), sequence (P20814 whole entry, looked up): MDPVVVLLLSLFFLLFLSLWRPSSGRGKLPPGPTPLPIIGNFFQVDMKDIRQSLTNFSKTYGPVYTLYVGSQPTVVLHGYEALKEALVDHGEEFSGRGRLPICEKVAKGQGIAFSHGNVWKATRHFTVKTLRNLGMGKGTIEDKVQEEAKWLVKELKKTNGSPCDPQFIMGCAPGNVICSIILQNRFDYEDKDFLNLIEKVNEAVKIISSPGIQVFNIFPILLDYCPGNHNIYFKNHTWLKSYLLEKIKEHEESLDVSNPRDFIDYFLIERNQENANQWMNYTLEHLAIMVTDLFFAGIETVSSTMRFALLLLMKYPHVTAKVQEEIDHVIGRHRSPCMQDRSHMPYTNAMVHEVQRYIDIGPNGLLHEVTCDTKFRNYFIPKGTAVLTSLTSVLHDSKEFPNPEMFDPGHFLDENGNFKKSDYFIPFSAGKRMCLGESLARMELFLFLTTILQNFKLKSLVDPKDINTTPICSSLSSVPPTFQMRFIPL
# rat CYP2A1, Cyp2a1 (gene 24894), sequence (P11711 whole entry, looked up): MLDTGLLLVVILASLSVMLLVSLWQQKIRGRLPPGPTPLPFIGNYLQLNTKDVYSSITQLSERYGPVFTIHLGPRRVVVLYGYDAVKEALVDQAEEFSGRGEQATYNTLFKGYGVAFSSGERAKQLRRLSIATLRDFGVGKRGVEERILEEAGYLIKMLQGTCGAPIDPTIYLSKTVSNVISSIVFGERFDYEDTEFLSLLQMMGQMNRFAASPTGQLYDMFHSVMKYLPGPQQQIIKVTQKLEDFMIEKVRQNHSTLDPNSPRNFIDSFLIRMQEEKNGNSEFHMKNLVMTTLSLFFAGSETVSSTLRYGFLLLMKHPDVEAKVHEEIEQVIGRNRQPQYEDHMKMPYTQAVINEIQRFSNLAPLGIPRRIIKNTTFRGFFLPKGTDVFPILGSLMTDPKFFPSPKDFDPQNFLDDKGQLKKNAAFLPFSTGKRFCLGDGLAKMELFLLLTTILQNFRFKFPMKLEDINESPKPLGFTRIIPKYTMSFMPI
# human Caspase 5 (CASP5), CASP5 (gene 838), sequence (P51878 whole entry, looked up): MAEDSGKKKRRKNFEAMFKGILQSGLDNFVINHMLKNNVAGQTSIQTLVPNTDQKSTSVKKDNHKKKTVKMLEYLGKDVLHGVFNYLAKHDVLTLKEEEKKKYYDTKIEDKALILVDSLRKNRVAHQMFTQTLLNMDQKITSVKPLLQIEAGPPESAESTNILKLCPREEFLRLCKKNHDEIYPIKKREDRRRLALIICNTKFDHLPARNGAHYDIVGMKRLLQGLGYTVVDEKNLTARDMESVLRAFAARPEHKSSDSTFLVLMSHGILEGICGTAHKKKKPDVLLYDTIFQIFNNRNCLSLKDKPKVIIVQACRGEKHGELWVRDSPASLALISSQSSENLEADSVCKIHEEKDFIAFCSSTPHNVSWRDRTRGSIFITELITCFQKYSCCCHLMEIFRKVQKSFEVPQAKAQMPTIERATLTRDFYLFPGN
# human AKT serine/threonine Kinase 2 (AKT2), AKT2 (gene 208), sequence (P31751 whole entry, looked up): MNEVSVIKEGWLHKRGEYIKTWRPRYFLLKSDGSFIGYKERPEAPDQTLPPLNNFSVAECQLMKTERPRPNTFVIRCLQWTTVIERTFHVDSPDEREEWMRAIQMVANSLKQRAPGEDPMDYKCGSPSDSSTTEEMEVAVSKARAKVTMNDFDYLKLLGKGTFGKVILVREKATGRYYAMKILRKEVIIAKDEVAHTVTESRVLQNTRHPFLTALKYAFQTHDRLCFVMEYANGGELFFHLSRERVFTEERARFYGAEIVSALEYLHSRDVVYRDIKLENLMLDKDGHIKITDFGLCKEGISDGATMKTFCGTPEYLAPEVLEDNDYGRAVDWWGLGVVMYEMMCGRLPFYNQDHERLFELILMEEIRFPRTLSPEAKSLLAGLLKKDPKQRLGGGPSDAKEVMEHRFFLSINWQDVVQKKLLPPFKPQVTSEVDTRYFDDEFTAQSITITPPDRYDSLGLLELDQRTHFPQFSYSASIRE
# rat CYP3A2, Cyp3a2 (gene 266682), sequence (P05183 whole entry, looked up): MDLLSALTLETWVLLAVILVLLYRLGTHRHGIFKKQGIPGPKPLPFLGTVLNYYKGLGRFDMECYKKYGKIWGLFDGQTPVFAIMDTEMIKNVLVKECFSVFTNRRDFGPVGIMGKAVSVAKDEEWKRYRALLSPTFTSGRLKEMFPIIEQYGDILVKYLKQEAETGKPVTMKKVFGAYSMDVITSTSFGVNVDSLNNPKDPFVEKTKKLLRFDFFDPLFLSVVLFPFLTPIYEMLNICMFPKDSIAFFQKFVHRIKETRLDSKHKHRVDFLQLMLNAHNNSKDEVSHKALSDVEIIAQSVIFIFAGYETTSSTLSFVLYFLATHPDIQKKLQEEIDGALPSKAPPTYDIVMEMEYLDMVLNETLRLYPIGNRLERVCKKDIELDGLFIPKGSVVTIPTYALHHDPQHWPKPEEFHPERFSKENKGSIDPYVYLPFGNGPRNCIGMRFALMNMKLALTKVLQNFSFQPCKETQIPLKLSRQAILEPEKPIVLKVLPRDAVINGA
# Cytochrome P450 3A4 (Homo sapiens), sequence (P08684 whole entry, looked up): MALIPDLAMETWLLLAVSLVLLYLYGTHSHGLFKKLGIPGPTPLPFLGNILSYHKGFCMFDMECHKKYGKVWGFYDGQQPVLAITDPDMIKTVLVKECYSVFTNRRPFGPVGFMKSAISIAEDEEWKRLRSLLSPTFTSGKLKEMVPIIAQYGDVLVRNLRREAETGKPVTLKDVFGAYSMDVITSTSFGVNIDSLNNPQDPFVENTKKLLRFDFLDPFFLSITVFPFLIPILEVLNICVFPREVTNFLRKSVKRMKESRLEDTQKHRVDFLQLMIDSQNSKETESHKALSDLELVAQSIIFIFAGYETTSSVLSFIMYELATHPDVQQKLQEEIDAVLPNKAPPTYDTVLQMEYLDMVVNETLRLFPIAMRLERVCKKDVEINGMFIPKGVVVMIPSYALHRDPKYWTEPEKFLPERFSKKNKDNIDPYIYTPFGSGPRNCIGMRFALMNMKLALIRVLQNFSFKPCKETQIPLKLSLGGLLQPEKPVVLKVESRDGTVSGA
# human Beta-secretase (BACE), BACE1 (gene 23621), sequence (P56817 whole entry, looked up): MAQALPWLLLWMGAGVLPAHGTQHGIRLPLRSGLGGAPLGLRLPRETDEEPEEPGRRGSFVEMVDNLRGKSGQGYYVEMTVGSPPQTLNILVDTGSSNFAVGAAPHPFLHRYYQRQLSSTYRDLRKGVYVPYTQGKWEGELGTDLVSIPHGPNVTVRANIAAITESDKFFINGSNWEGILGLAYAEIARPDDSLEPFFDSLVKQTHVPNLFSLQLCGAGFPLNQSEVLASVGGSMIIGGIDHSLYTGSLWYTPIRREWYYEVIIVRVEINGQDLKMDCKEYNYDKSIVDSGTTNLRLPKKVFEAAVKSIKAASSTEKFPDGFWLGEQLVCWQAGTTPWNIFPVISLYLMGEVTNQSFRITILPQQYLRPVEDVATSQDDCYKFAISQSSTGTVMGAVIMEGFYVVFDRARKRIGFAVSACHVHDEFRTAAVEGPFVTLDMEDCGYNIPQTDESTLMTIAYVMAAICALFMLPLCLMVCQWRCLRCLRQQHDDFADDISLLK
# human Caspase 8 (CASP8), CASP8 (gene 841), sequence (Q14790 whole entry, looked up): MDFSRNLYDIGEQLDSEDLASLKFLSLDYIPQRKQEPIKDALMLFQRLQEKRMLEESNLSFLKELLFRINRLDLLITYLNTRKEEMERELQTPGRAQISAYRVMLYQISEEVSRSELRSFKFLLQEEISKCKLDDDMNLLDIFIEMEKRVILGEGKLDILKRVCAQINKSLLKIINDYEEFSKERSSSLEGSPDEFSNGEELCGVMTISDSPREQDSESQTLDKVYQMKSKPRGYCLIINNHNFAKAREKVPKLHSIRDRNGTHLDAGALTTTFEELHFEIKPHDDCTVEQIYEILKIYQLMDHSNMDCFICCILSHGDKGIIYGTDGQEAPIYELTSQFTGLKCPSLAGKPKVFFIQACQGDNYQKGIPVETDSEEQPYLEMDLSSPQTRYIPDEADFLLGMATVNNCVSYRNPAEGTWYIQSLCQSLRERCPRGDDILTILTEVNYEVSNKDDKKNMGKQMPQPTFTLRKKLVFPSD
# rat CYP2A2, Cyp2a2 (gene 24895), sequence (P15149 whole entry, looked up): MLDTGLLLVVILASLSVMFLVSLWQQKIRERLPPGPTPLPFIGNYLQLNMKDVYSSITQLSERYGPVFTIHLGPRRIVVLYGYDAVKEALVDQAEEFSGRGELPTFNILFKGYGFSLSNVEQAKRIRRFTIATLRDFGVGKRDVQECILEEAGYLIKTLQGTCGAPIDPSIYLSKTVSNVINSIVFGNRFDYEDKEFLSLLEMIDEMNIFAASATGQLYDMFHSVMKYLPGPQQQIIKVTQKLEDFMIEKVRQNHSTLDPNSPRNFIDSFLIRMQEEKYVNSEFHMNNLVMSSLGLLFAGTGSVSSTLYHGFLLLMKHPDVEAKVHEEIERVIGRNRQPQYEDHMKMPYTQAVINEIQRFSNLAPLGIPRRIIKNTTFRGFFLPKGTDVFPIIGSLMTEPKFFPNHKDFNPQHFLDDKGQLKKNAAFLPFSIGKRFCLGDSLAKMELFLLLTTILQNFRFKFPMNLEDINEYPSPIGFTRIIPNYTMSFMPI
# human AKT serine/threonine Kinase 1 (AKT1), AKT1 (gene 207), sequence (P31749 whole entry, looked up): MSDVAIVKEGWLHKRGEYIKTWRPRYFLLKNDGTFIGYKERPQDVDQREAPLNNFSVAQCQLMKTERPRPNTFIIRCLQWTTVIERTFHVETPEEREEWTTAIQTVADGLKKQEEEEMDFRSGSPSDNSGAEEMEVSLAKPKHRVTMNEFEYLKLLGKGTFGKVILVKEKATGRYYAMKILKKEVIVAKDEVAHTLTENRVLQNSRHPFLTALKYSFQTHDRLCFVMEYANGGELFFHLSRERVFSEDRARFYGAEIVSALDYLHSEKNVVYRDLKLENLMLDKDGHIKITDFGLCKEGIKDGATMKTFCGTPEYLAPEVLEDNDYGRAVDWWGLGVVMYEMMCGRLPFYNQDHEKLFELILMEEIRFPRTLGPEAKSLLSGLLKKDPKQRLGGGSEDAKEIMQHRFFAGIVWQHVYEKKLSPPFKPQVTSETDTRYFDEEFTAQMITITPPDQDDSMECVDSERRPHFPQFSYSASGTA
smiles,measurement,setting,value
O=C(c1ccc(OCCN2CCCCC2)cc1)c1c(-c2ccc(O)cc2)sc2cc(O)ccc12,outcome,[1],inactive
same,outcome,[2],inactive
same,AC50,[3],15.3 µM (active)
same,outcome,[4],inactive
same,outcome,[5],inactive
Nc1ccc(N)c([N+](=O)[O-])c1,AC50,[6],8.68 µM (active) and 13.7 µM (active)
C[C@]12CC[C@@H]3c4ccc(O)cc4CC[C@H]3[C@@H]1CC[C@@H]2O,AC50,[7],813 nM (active) and 2.14 µM (active)
same,outcome,[8],inactive
same,AC50,[9],6.22 µM (active)
same,AC50,[10],492 nM (active) and 892 nM (active) and 748 nM (active)
same,outcome,"rat CYP3A1, gene 25642",inactive
same,AC50,[11],1.48 µM (active)
same,outcome,[12],inactive
